Screens as filed in PubChem BioAssay.
Rows were chosen to be rich in hits. Some 8.9% of all compounds tested hit in one or more screens of this group.
mHtt clearance: compounds clearing mutant huntingtin protein; HeLa Exon1htt(103Q)mCFP, aggregate imaging; zero = plate's median compound well; inhibition, % at 1.5 µM; actives 0.42% (n = 47,000); AID 853;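 active = inhibition of aggregate fluorescence above about 70%, also judged a hit by eye on the cell image, limit read from the data, passing the limit was not always enough; inconclusive = no rule stated for this call; inactive = not judged a hit on image review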;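 note: cells exposed to compound for three days before fixation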
M1 antagonist: M1 muscarinic receptor (rat) antagonism; P08482; CHO-M1 cells, Fluo-4 calcium, ACh EC80 antagonist mode; active compounds read low; B-score at 10 µM; actives 3.4% (n = 64,000); AID 628;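 active = calcium fluorescence response, raw or row-and-column corrected B-score, differing from the plate sample mean either way at a set confidence level, mostly lower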
D1 mod: allosteric modulators of human D1 dopamine receptor. P21728. HEK293 D1, CRE-luciferase, dopamine EC30 potentiation; actives deviate in either direction. B-score at 10 µM. actives 5.9% (n = 58,000);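 active = luminescence count or its row- and column-corrected plate score outside the 99.7% band of the plate's sample wells, on either side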
M1 ag: activates the M1 muscarinic receptor | B-score at 10 µM | actives 3% (n = 64,000) | AID 626 | CHO-M1 cells, Fluo-4 calcium fluorescence, agonist mode; active compounds read high;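 active = fluorescence rise, raw or as B-score row- and column-corrected plate score, outside the 99.7% band of its plate's samples, either direction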
WNV NS2B-NS3 inh: WNV NS2B-NS3 proteinase inhibition; AID 577; actives 0.18% (n = 65,000); WNV NS2B-NS3 protease, fluorogenic substrate Ex360/Em465; active compounds read low; P06935; z-score (concentration not given with the values); in the data active = z-score below about -3
Target sequence (P06935 1371-1501 limits assumed): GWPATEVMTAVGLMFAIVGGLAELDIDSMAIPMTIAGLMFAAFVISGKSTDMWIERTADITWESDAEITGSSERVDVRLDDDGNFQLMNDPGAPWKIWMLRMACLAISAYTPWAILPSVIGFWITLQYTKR
Target sequence (P06935 1502-1679 limits assumed): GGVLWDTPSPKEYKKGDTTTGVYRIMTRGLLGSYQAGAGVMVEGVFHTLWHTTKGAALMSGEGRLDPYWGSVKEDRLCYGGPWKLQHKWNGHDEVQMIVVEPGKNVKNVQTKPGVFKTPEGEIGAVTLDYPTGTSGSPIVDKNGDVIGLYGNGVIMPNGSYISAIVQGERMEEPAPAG
D1 PAM confirm: confirmation of human D1 dopamine receptor allosteric modulators | shares compounds with D1 mod | HEK293 D1 CRE-luciferase, dopamine EC30 potentiation; active compounds read high | luminescence at 10 µM | actives 88% (n = 2,200) | AID 642;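 active = luminescence in either of two replicates above the same-plate mean plus 3 SD of the low-dose dopamine control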
D1 ag no DA: secondary test of D1 modulators: activity without dopamine; shares compounds with D1 mod; HEK293 D1 CRE-luciferase, luminescence, no dopamine; active compounds read high; luminescence at 10 µM; actives 0.8% (n = 1,900); AID 646; in the data active = luminescence above about 3900
Isoprot counter: alters isoproterenol CRE-luciferase response in HEK293 cells; shares compounds with D1 mod; HEK293 D1 CRE-luciferase, isoproterenol EC30 counter-screen; calls only at 10 µM; actives 63% (n = 2,200); AID 647;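 active = luminescence in either replicate above plate mean of wells with a partly effective reference agonist dose plus 3 SD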;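 note: isoproterenol raises cAMP through native beta-adrenoceptor Gs so signal bypasses D1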
* hit, by the source's call; i = inactive; ? = inconclusive; . = no result given; + = active, no number.

SMILES	mHtt clearance	M1 antagonist	D1 mod	M1 ag	WNV NS2B-NS3 inh	D1 PAM confirm	D1 ag no DA	Isoprot counter
OC1CCN(c2c3c(nc4cc(-c5cccc(F)c5)nn24)CCCC3)CC1	.	0.0138	7.43*	7.09	-0.62	17644*	1772	+
CCSc1nnc(NC(=O)Cc2ccc(OC)c(S(=O)(=O)N3CCOCC3)c2)s1	17.4	0.593	.	2.06	0.35	.	.	.
COc1ccc(OC)c(C2C(C(=O)c3ccco3)=C(O)C(=O)N2CCCN2CCOCC2)c1 (stereo not given)	.	0.0834	0.24	-0.197	0.82	.	.	.
CCc1nnc(NC(=O)C2CCN(c3nc(C)cc(C)n3)CC2)s1	?	0.385	-0.795	0.0954	-1.02	.	.	.
COc1ccc(OC)c(C2C=C(c3ccc(C)c(C)c3)Nc3nnnn32)c1 (stereo not given)	.	0.88	3.86*	-0.633	-1	6516*	1816	i
Nc1nc(Nc2cccc(C(F)(F)F)c2)nc(C(F)(F)F)n1	-13.1	-0.452	7.98*	-0.418	-0.97	15108*	1664	+
CCOc1ccc(-n2nc(C(=O)N3CCOCC3)c3ccccc3c2=O)cc1	.	0.449	-0.158	0.951	1.14	.	.	.
Cc1ccc(S(=O)(=O)Cc2ccc(C(=O)N3CCN(c4ccccn4)CC3)o2)cc1	-2.4	-0.847	-0.382	1.25	-1.08	.	.	.
O=C(Nc1ccccc1Oc1ccccc1)c1cnccn1	23.7	0.0328	4.08*	1.62	-1.1	9216*	1488	i
CCC(C)n1cnc2c(c1=O)c1nc3ccccc3nc1n2Cc1ccc2c(c1)OCO2 (stereo not given)	-1.5	-0.509	9.83*	0.254	-1.34	14800*	1636	+
CC(=O)C1=C(C)NC(SCC(=O)c2ccc(F)cc2)=C(C#N)C1c1ccco1 (stereo not given)	25.4	-0.418	5.55*	-0.481	-1.06	3664*	1712	i
Cn1cc(Cl)c(C(=O)OCC(=O)Nc2nc(-c3ccc(Br)cc3)cs2)n1	-10.4	.	.	.	.	.	.	.
Cc1ccc(NC2c3ncccc3C(=O)N2C2CCCCC2)cc1 (stereo not given)	.	0.187	11.2*	-0.147	0.29	13584*	.	+
COc1ccccc1NC(=O)CC1Nc2ccccc2NC1=O (stereo not given)	.	0.107	3.65*	-0.645	2	6444*	1504	i
C=CCn1c(=S)[nH]c2nc3c(cc2c1=O)CCCC3	.	-0.569	6.02*	0.5	0.11	13488*	1592	i
C=CCOC(=O)C1=C(C)Nc2nnnn2C1c1cc(OC)ccc1OC (stereo not given)	.	0.475	-0.472	-0.0687	0.24	.	.	.
CC(=O)N1CCc2cc(S(=O)(=O)NC(CC(C)C)C(=O)N3CCc4ccccc4C3)ccc21 (stereo not given)	17.9	-0.37	1.22	-0.514	-0.03	.	.	.
CCOC(=O)C1=C(N)n2c(s/c(=C\c3cccs3)c2=O)=C(C(=O)OCC)C1c1cccs1 (stereo not given)	-66.5	-0.614	4.57*	-0.144	-0.43	10396*	1664	+
COc1ccc(-c2nc(N3CCOCC3)nc3n[nH]c(N)c23)cc1	.	0.71	4.97*	-0.292	-0.92	12424*	.	+
Fc1cccc(Cl)c1CSc1nnnn1-c1ccc2c(c1)OCO2	.	-0.227	5.79*	0.79	2	11540*	.	+
CCOc1ccccc1NC(=O)CN(C)S(=O)(=O)c1cccc2nsnc12	.	0.202	4.72*	0.298	-0.21	6432*	1328	i
CCc1nc(N)nc2c1C(=O)CC(C)(C)C2	11.6	-0.67	8.26*	0.318	1.54	20244*	1712	+
O=C(CC1CCS(=O)(=O)C1)Nc1ccc[nH]c1=O (stereo not given)	-10.6	0.284	-0.72	-0.626	-0.28	.	.	.
Cc1ccc(CNc2oc(-c3cccs3)nc2C#N)cc1	-67.5	1.57	18.3*	-0.0654	0.41	22592*	1632	+
Cn1cc(S(=O)(=O)CC(=O)Nc2ccc3c(c2)OCCO3)c2ccccc21	31.6	-1.26	0.11	-0.918	.	.	.	.
SMILES	mHtt clearance	M1 antagonist	D1 mod	M1 ag	WNV NS2B-NS3 inh	D1 PAM confirm	D1 ag no DA	Isoprot counter
CC(CC1C(C#N)=C(N)SC(N)=C1C#N)c1ccccc1 (stereo not given)	-82.4	0.13	0.17	-0.937	-0.41	.	.	.
CCn1c(COc2ccccc2C)nnc1SCC(=O)O	4.3	0.161	-0.18	-0.191	0.36	.	.	.
COc1ccc(Nc2ncnc3c2cnn3Cc2ccccc2)cc1OC	.	-0.246	5.17*	-1.14	-0.97	8056*	1576	+
Cc1ccc(S(=O)(=O)NCCCNC(=O)N2CCOCC2)cc1	6.2	-0.435	2.95*	0.137	0.44	5144	1760	i
CN(C)CCNC(=O)c1cc2c(=O)n(C)c3ccccc3c2n1C	-28.2	-0.886	1.09	-0.0564	0.43	.	.	.
CCOC(=O)c1c(NC(N)=O)sc(C)c1C	1.6	1.12	6.67*	0.0187	1.66	11700*	1768	+
CC(C)Nc1nc(NC(C)C)nc(N(C)C(N)=O)n1	8.1	1.57	7.72*	-0.332	1.33	17056*	1584	+
COc1ccc(OC)c(C(=O)COC(=O)c2ccc(C)o2)c1	.	1.41	.	0.356	0.56	.	.	.
Nc1nnc(Cc2ccc(Cl)c(Cl)c2)s1	-7.2	0.169	0.52	-0.397	0.1	.	.	.
CCN1C(=O)c2cccc3c(S(=O)(=O)Nc4ccccn4)ccc1c23	-37.1	0.796	2.5*	-0.916	0.79	5724*	1712	i
COc1cc(NC2c3ncccc3C(=O)N2Cc2ccco2)cc(OC)c1 (stereo not given)	3.8	0.203	12.3*	-0.249	-0.2	14836*	1576	+
Cn1c(=O)c2c(nc(Br)n2Cc2ccc3ccccc3c2)n(C)c1=O	48.7	0.0229	.	-1.36	0.04	.	.	.
COc1cccc(OC)c1OCC(O)CN1CCN(c2ccccc2)CC1 (stereo not given)	.	0.412	-2.85	-0.00343	-0.61	.	.	.
Cc1nc2ccccc2c2oc(C(=O)N3CCC(N4CCCCC4)CC3)cc12	.	-0.936	-0.215	0.498	-0.01	.	.	.
CCOC(=O)c1sc(-n2[nH]c(C)cc2=O)nc1C	4.8	0.107	-0.16	-0.204	0.51	.	.	.
CC(C)(C)C1CCc2onc(C(=O)Nc3cccc(O)c3)c2C1 (stereo not given)	12.7	.	.	.	.	.	.	.
COC(=O)c1ccc(NC(=O)Cn2nc(SC)n(N)c2=S)cc1	.	-0.349	0.0398	-0.0458	-2.1	.	.	.
CC(C)n1cc(/C=C(\C#N)S(=O)(=O)c2ccccc2)c2ccccc21	19.9	0.259	1.47	0.0203	0.06	.	.	.
Nc1nc(CSCCO)nc(Nc2ccccc2)n1	-26.6	.	.	.	.	.	.	.
Cn1c(=O)[nH]c(=O)c2c1nc(Br)n2CCCSc1nc2ccccc2o1	22.3	-0.582	6.72*	0.814	-0.41	10016*	1580	+
